# TEAD-YAP block: TEAD-YAP interaction inhibition. hit rate 1.4% among 640,000. HEK-TIYL cells, TEAD-Gal4/YAP UAS-luciferase luminescence. AID 1259422. inhibition, % at 9.12 µM; in the data active = inhibition above about 32%;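 also: 0% = median of test compound wells and 100% = reference inhibitor wells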
# GPR151 activ: activators of human GPR151; hit rate 1% among 650,000; PathHunter beta-arrestin GPR151 cells, luminescence; activation, % at 11.2 µM; Q8TDV0; AID 1508602; in the data active = activation above about 4.9%;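 also: 0% = median of compound wells and 100% = cells with positive control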
# MITF inh: blocks human microphthalmia-associated transcription factor; O75030; AlphaScreen MITF homodimerization, bead proximity signal; inhibition, % at 2.6 µM; hit rate 0.91% among 650,000; AID 1259374; in the data active = inhibition above about 50%;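 also: 0% = vehicle wells with protein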
# FBW7 act: activators of human E3 ligase FBW7 | hit rate 0.13% among 650,000 | normalized activity (activation), % at 26.1 µM | AlphaScreen FBW7–phospho-cyclin E peptide binding, activator screen; in the data active = normalized activity above about 1.9%;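 also: purified mutant Fbw7 with reduced substrate affinity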
# Target sequence (Q969H0 whole entry, looked up): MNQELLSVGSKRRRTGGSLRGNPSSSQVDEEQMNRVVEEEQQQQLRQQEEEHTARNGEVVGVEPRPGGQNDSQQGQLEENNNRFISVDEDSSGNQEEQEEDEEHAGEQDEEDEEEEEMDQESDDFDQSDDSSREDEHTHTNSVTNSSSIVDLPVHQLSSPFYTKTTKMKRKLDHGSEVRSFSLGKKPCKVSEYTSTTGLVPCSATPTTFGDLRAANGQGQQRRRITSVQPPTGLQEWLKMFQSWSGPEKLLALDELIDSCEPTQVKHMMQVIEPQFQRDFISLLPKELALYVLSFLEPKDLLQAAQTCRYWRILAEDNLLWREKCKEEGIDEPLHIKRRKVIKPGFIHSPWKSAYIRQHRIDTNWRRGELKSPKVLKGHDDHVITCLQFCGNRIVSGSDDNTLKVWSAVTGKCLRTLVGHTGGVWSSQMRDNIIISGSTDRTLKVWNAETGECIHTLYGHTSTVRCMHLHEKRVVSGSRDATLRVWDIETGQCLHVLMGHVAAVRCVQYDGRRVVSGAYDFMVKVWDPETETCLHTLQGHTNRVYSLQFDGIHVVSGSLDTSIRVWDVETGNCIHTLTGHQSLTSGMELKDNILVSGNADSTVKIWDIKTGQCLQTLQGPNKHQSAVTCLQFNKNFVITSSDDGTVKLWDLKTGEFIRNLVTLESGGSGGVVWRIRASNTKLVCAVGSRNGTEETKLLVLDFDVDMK
# GPR151 conf act: human GPR151 activation, confirmation screen; shares compounds with GPR151 activ; GPR151 PathHunter beta-arrestin cells, luminescence, 90 min; % of EA-reagent control over plate median; activation, % at 11.2 µM; 6,700 tested, under 10 active;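 active = mean percent activation across replicates above the confirmation screen cutoff of 4.91%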
# GPR119 ag: counter-screen for GPR151 activators: effect on human GPR119; shares compounds with GPR151 activ; activation, % at 11.2 µM; GPR119 PathHunter beta-arrestin cells, luminescence, 90 min; 0 = compound-well median, 100 = enzyme-acceptor control; hit rate 0.3% among 6,700;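 active = mean percent activation in the counterscreen above 29.09%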;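 also: counterscreen on off-target GPR119 to flag nonselective hits from the GPR151 activator screen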
# * = called active by the depositor; · = no result given. Rows were chosen to be rich in hits. Some 3.5% of all compounds tested hit in one or more screens of this group.
SMILES,TEAD-YAP block,GPR151 activ,MITF inh,FBW7 act,GPR151 conf act,GPR119 ag
CC(=O)c1cccc(NC(=O)CSc2nnc(-c3cc4ccccc4cc3O)n2C)c1,12,5.0*,-1,0,0,-2
CSc1ccc(S(=O)(=O)N2CCCCCC2)cc1,3,5.0*,15,0,0,0
COc1ccc(C(C)=O)cc1CSc1nc2ccsc2c(=O)n1CCc1ccccc1,-7,-1,6,0,·,·
COc1ccc2sc(/C=C(/C)SC)[n+](CCCS(=O)(=O)O)c2c1,-4,1,1,1,·,·
CCC(NC(=O)CCc1nnc(CCc2ccccc2)o1)c1ccc(F)cc1 (stereo not given),-25,0,14,0,·,·
Cc1ccc(S(=O)(=O)NCCc2cn3ccccc3n2)cc1,9,-2,7,2,·,·
O=[N+]([O-])c1ccc(Nc2nc(-c3ccccc3)cs2)cc1,-36,6.1*,23,1,1,15
Cc1cccc(-n2ccnc2SCC(=O)Nc2ccc(F)cc2F)c1C,-5,9.3*,-4,0,0,-4
O=C(c1cc([N+](=O)[O-])cc([N+](=O)[O-])c1)n1cnc2ccccc21,-7,-1,21,1,·,·
CCN(CC)C(=O)CN(c1cc(C)cc(C)c1)S(=O)(=O)c1ccccc1,4,0,4,0,·,·
CCOc1cccc(NC(=O)/C(C#N)=C\c2ccc(OCC(=O)O)c(Br)c2)c1,4,6.1*,-9,0,-1,-9
COc1ccc(N2CCN(C(=O)C(c3ccccc3)c3ccccc3)CC2)nn1,3,5.7*,7,0,1,1
CC(=O)Nc1ccc(Nc2nc(-c3ccccc3)nc3c2ncn3-c2ccccc2)cc1,8,0,-8,0,·,·
O=C(NCc1cccc(C(F)(F)F)c1)c1cccc(Nc2nccc3ccccc23)c1,-4,-1,2,0,·,·
N#CCCN(CCC#N)C(=O)Cc1ccc(Br)cc1,7,2,12,1,·,·
CCOC(=O)C1=C(C)Nc2nc(SC)nn2C1c1ccc(OC)cc1 (stereo not given),3,2,8,0,·,·
Cc1ccc(S(=O)(=O)n2c(SCC(=O)NCCc3ccccc3)nc3ccccc32)cc1,-7,5.4*,8,0,0,6
CN1CCN(C(=O)CN(c2ccc(Cl)c(Cl)c2)S(=O)(=O)c2ccccc2)CC1,7,2,17,0,·,·
COc1ccc(Br)cc1C1=N/C(=C\c2cccc(OC)c2OC)C(=O)O1,-8,6.8*,19,0,1,9
Cn1nccc1Nc1cccc(C(=O)NCCOc2ccccc2)n1,-33,11*,5,0,-1,-1
COc1cc(/C=N/NC(=O)c2cc(Br)ccc2OC(C)C)ccc1O,14,3,17,1,·,·
Cc1cnn(-c2cc(N/N=C/c3ccc(O)cc3O)ncn2)c1,11,0,36,-1,·,·
CN1C(=O)c2ccc(C(=O)Nc3ccc(Br)cc3C(=O)O)cc2C1=O,9,7.9*,-2,0,0,2
CC1CN(C(=O)CCC(=O)NC2CCCC2)c2ccccc2O1 (stereo not given),-6,5.1*,5,0,0,-2
O=C(CSc1ccccc1C(=O)O)Nc1ccnc2ccccc12,-10,2,17,0,·,·
SMILES,TEAD-YAP block,GPR151 activ,MITF inh,FBW7 act,GPR151 conf act,GPR119 ag
COc1ccc(NC(=O)CSc2nc3cccnc3n2C)c(OC)c1,12,-1,10,0,·,·
O=C1CCCN1CCCNc1nc(N2CCC(N3CCOCC3)CC2)nc2c1ncn2C1CCCCC1,-1,14*,-2,0,0,-6
CCOC(=O)c1c(NC(=O)c2ccc(C)cc2)sc(C(=O)Nc2ccccc2)c1C,-7,1,-4,1,·,·
COc1ccc(N2CCN(C(=S)Nc3ccc([N+](=O)[O-])cc3)CC2)cc1,-4,-1,-1,0,·,·
O=C(Cn1c(=O)oc2ccccc21)NCc1cccc(F)c1,-3,9.5*,11,0,1,10
CN(C)c1ccc(/C=N/NC(=O)c2nnn(-c3nonc3N)c2CN2CCOCC2)cc1,-10,-2,12,0,·,·
CCOc1ccc(C2C(C#N)=C(N)Oc3c2c(C)nn3-c2ccccc2)cc1OC (stereo not given),-8,6.4*,19,0,0,-5
CCN1CCCC1CNC(=O)c1c(O)c2c([nH]c1=O)CCCC2 (stereo not given),5,6.8*,6,0,0,2
Cc1cccc(-n2cc(-c3ccccc3)c3c(NCCc4ccccc4)ncnc32)c1,-5,6.0*,2,0,0,9
Cc1ccc(NC(=O)C(C)N2C(=O)c3ccccc3C2=O)cc1C (stereo not given),3,6.3*,-2,0,0,-8
O=C1C(=O)N(CC2CCCO2)C(c2ccc(Cl)cc2)/C1=C(/O)c1ccccc1 (stereo not given),0,-1,6,0,·,·
O=C(N=Nc1c(O)n(CO)c2ccccc12)c1ccncc1,-8,4.9*,6,0,0,9
COc1ccc(C2C=C(c3cccs3)Nc3nnnn32)c(OC)c1 (stereo not given),-50,1,1,0,·,·
CCOC(=O)c1oc2ccccc2c1NC(=O)c1ccc(Cl)s1,-26,6.5*,15,0,-1,-2
COc1ccc(CN2CCC(n3nccc3NC(=O)Nc3ccccc3C)CC2)c(F)c1,19,0,3,0,·,·
CC1=C(C(=O)OCC2CCCO2)C(c2ccc([N+](=O)[O-])cc2)NC(=O)N1 (stereo not given),3,0,-1,0,·,·
CCOC(=O)N1CCC(Nc2c(NC(C)CC)c(=O)c2=O)CC1 (stereo not given),-3,8.8*,-20,0,0,10
CCCCOC(=O)c1c(C)oc2ccc(NS(=O)(=O)c3ccc(C)cc3C)cc12,5,0,7,0,·,·
COc1ccc(C2CC(=O)C3=C(C2)NC(C)=C(C(=O)OC(C)C)C3c2ccccc2OC)cc1OC (stereo not given),1,-1,14,1,·,·
Cc1cc(C)c(C#N)c(SCc2nc3ccccc3[nH]2)n1,-54,0,-2,0,·,·
